Rows were chosen to be rich in hits. Some 2.7% of all compounds tested hit in one or more screens of this group.
Wnt bcat act: activates Wnt/beta-catenin signaling in a reporter cell assay | activator, plate reader | actives 1.2% (n = 300,000) | activation, % at 9.35 µM; in the data active = activation above about 30%, passing the limit was not always enough; inconclusive = no clear call, values can overlap the other calls;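 note: 0% = neutral control wells and 100% = positive control wells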
F508del corr: CFTR F508del correction in bronchial cells. CFBE cells, YFP halide quenching; stimulated with forskolin plus potentiator P3; % fluorescence drop versus neutral controls. activity (quench increase), % at 7.58 µM. actives 0.36% (n = 350,000). AID 720511;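 active = mean added fluorescence quench of at least 8% versus neutral control, with both replicates also reaching 8%; inconclusive = only one of the mean or replicate conditions met; inactive = mean below 8% and not both replicates reaching 8%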;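 note: cells transiently co-express mutant CFTR-F508del with the halide-sensitive YFP; corrector assay measuring rescue of mutant channel to the surface after 24 h compound exposure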
GSIS activator: primary screen for activators of insulin secretion dependent on glucose, INS-1E cells, GLuc reporter luminescence; activation, % at 16.6 µM; INS-1E GLuc reporter insulin secretion, 2-3 h; actives 0.61% (n = 370,000);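 active = lowest replicate activation of at least 40%, so every replicate reaches that level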;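 note: 0% = median of neutral control wells and 100% = median of IBMX positive control wells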
MITF TRPM1 HTS: activators of MITF-driven TRPM1 promoter activity in SK-MEL-5 cells; activation, % at 12.5 µM; SK-MEL-5 TRPM1-promoter luciferase, 24 h; % of positive control, neutral wells = 0; AID 588334; actives 0.75% (n = 300,000);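 active = mean activation of at least 80% with every replicate also reaching 80%; inconclusive = mean reaches 80% but some replicate falls short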;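 note: 0% = neutral control wells and 100% = parthenolide positive control wells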
Env fusion inh: inhibitors of HIV Env-mediated cell fusion. inhibition, % at 12.3 µM. AID 651610. actives 1.1% (n = 360,000). HeLa-JRFL Env/CEM21 cell fusion, luciferase;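 active = mean replicate inhibition score of at least 50 and every replicate individually at or above 50; inconclusive = only one of the two criteria met; inactive = mean below 50 and not all replicates reaching 50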;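 note: 0% = plate neutral controls and 100% = maraviroc near 300 nM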
An asterisk follows results filed as active; [ ] = dose if it differs, or a comment.

For CC1=Nc2ccccc2N=C(NC(=O)c2ccccc2)C1c1ccc(Cl)cc1 (stereo unspecified) the results were Wnt bcat act -3, F508del corr 1, GSIS activator 31, MITF TRPM1 HTS -6 and Env fusion inh 69*.
COc1ccc(NC(=O)COC(=O)CN2C(=O)C3CC=CCC3C2=O)c([N+](=O)[O-])c1 (stereo unspecified) was read as Wnt bcat act 40*, F508del corr 1, MITF TRPM1 HTS -8 and Env fusion inh 2.
C[C@@H]1CN([C@@H](C)CO)C(=O)c2c(c3ccccc3n2C)-c2ccccc2CO[C@H]1CN(C)Cc1cccc2c1OCCCO2 was read as F508del corr 1 and GSIS activator -12.
`COc1ccccc1NS(=O)(=O)c1cccc(NC(=O)Nc2cccc(Cl)c2)c1` gave Wnt bcat act -7, GSIS activator -20, MITF TRPM1 HTS -12 and Env fusion inh 45*.
For C[C@@H]1CN([C@H](C)CO)C(=O)c2cc(NC(=O)Nc3ccc(F)cc3)ccc2O[C@@H](C)CCCCO[C@@H]1CN(C)Cc1ccc(C(F)(F)F)cc1 the results were F508del corr -2, GSIS activator 2 and Env fusion inh 57*[16.7 µM].
Screening O=C(CCc1nc2ccccc2c(=O)[nH]1)NNC(=O)c1ccc(Cl)cc1 returned Wnt bcat act -2, F508del corr 0, GSIS activator 2 and MITF TRPM1 HTS 9.
`S=C(NCCSCc1ccc(Cl)cc1Cl)Nc1ccccc1` gave MITF TRPM1 HTS -4 and Env fusion inh -56.
O=C(Nc1cnc2ccccc2c1)N1CCCCC1 was read as MITF TRPM1 HTS 94*.
Screening Cc1nn(-c2ccccc2)c(C)c1C(=O)OCC(=O)Nc1ccccc1 returned Wnt bcat act 21, F508del corr 5, GSIS activator 2 and MITF TRPM1 HTS 86*.
Screening C[C@H]1CCCCO[C@@H](CN(C)CC2CCCCC2)[C@@H](C)CN([C@@H](C)CO)C(=O)c2cc(NS(=O)(=O)c3ccc(F)cc3)ccc2O1 returned F508del corr 2, GSIS activator -10 and Env fusion inh 7[16.7 µM].
Screening Cn1ccnc1SCC(=O)Nc1ccc(SC(F)F)cc1 returned Wnt bcat act 28, F508del corr 1, GSIS activator -19 and MITF TRPM1 HTS 109*.
CNC[C@@H]1Oc2cc(C#CCN(C)C)ccc2S(=O)(=O)N([C@H](C)CO)C[C@H]1C was read as F508del corr -1, GSIS activator 7 and Env fusion inh 3[16.7 µM].
`Cc1cccc(C)c1NC(=O)NC1CCc2ccccc21` (stereo unspecified) gave Wnt bcat act -3, F508del corr -2, GSIS activator 119*, MITF TRPM1 HTS 0 and Env fusion inh 6.
COc1ccccc1-c1nc(-c2ccc(C)nc2OC)no1 was read as Wnt bcat act 61* and Env fusion inh -134.
O=C(CN1CCOCC1)NCC[C@@H]1CC[C@@H](NC(=O)c2ccccc2F)[C@H](CO)O1 was read as F508del corr 0, GSIS activator -4 and Env fusion inh -11[16.7 µM].
`COc1ccccc1NC(=O)C(C)NC(c1ccccc1)c1ccccc1` (stereo unspecified) gave Wnt bcat act -1, F508del corr -2, GSIS activator 8, MITF TRPM1 HTS -7 and Env fusion inh 59*.
`COc1ccc(S(=O)(=O)NNC(=O)Cc2csc(C)n2)cc1[N+](=O)[O-]` gave Wnt bcat act 0, F508del corr -1, GSIS activator 22, MITF TRPM1 HTS 0 and Env fusion inh 2.
`CN(C)C(=O)C[C@H]1C=C[C@H](NC(=O)Nc2cccc(F)c2)[C@H](CO)O1` gave F508del corr 3, GSIS activator 1 and Env fusion inh 3[16.7 µM].
CCN1C(=O)[C@H]2[C@@H](c3ccc(C)cc3)N3C(=O)N(c4ccccc4)C(=O)[C@@]3(Cc3ccc(Cl)cc3)[C@H]2C1=O was read as MITF TRPM1 HTS 12.
CCc1ccc(OCCNc2cc(N3CCNC(C)C3)ccc2[N+](=O)[O-])cc1 (stereo unspecified) was read as Wnt bcat act -13, F508del corr 13*, GSIS activator -38 and MITF TRPM1 HTS -78.
Screening O=C(Nc1ccc(Br)cn1)c1ccc(Cl)s1 returned Wnt bcat act 35*, F508del corr 3, GSIS activator -5, MITF TRPM1 HTS 44 and Env fusion inh -83.
Screening CCOC(=O)NC(=O)COC(=O)CNC(=O)c1ccc(OCC)c(OCC)c1 returned Wnt bcat act 0, F508del corr 2, GSIS activator 46*, MITF TRPM1 HTS -2 and Env fusion inh 19.
For Cc1cc(C)cc(SCc2noc(C(=O)NCc3ccccc3)c2C(=O)NCc2ccccc2)c1 the results were Wnt bcat act -3, F508del corr 0, GSIS activator -3, MITF TRPM1 HTS 3 and Env fusion inh 64*.
`Cc1cccc(S(=O)(=O)N2C[C@@H]3[C@H](c4ccccc42)[C@@H](CO)N3C(=O)CC2CC2)c1` gave F508del corr -3 and GSIS activator -4.
For O=C1C(C=NCCN2CCOCC2)=C(O)c2ccccc21 the results were Wnt bcat act 34*, GSIS activator 25, MITF TRPM1 HTS 35 and Env fusion inh -34.
`Cc1nc(S(=O)(=O)Cc2ccc(Cl)cc2)nc2c1CCC2` gave Wnt bcat act -1, F508del corr 0, GSIS activator -1, MITF TRPM1 HTS -6 and Env fusion inh 1.
For COc1cc2cnc(Cl)nc2cc1OC the results were GSIS activator 61*, MITF TRPM1 HTS -5 and Env fusion inh -5.
`N/C(=N\C(=S)Nc1ccccc1)c1ccccc1` gave Wnt bcat act 42*, F508del corr 1, GSIS activator 0, MITF TRPM1 HTS inconclusive and Env fusion inh -93.
Screening Cc1cc(-c2nc3cccnc3s2)ccc1NS(=O)(=O)c1ccc2c(c1)OCCO2 returned Wnt bcat act -1, F508del corr 1, GSIS activator 10 and Env fusion inh -10.
For CCCC(=O)c1c(NCCO)cc(C)oc1=O the results were Wnt bcat act -2, F508del corr 2, GSIS activator 14, MITF TRPM1 HTS -9 and Env fusion inh -39.
CC(C)c1nc(SCC(=O)c2ccc(F)cc2)c2ccccc2n1 was read as Wnt bcat act 1, F508del corr 4, GSIS activator -8, MITF TRPM1 HTS -1 and Env fusion inh 2.
`NNc1nc(-c2ccccc2Cl)nc2ccccc12` gave Wnt bcat act 4, F508del corr 1, MITF TRPM1 HTS -8 and Env fusion inh -7.
Screening Nc1ccn(C2OC(COC(=O)C34CC5CC(CC(C5)C3)C4)C(O)C2O)c(=O)n1 (stereo unspecified) returned Wnt bcat act -1, F508del corr 5 and Env fusion inh 68*.
`C[C@]12C(=O)N(c3cccc(Cl)c3)C(=O)N1[C@@H]1c3ccccc3OC[C@@H]1[C@H]2c1ccccc1` gave Wnt bcat act -7, F508del corr 3, GSIS activator -6, MITF TRPM1 HTS -2 and Env fusion inh 56*.

Screening data from PubChem BioAssay.
